Measurements taken from the supplement of paper PMC3545927.
This is one part of the list. How many sequences the whole screen found active is unknown.

Target: furin, P09958
Experiment: furin cleavage Z-score vs untreated control; higher = more cleavage, active = 3.5 or more, inactive = 1 or less, 8 variable residues between constant flanks
Method in brief: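 Sequencing of released DNA, tagged with adapters by PCR, gave read counts used as abundance. That DNA was freed when purified furin cut N-terminally bead-bound 8-mer peptides fused to a cDNA oligonucleotide, in 0.01 ml reactions at 1:10 enzyme:substrate in 50 mM HEPES pH 7.5 with CaCl2 and NaCl, lasting 7.5, 15 or 30 min. The cleavage Z-score was the lowess-adjusted log count versus furin-free reactions, scaled by median absolute deviation.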

Sequence of furin, P09958 (P09958 whole entry): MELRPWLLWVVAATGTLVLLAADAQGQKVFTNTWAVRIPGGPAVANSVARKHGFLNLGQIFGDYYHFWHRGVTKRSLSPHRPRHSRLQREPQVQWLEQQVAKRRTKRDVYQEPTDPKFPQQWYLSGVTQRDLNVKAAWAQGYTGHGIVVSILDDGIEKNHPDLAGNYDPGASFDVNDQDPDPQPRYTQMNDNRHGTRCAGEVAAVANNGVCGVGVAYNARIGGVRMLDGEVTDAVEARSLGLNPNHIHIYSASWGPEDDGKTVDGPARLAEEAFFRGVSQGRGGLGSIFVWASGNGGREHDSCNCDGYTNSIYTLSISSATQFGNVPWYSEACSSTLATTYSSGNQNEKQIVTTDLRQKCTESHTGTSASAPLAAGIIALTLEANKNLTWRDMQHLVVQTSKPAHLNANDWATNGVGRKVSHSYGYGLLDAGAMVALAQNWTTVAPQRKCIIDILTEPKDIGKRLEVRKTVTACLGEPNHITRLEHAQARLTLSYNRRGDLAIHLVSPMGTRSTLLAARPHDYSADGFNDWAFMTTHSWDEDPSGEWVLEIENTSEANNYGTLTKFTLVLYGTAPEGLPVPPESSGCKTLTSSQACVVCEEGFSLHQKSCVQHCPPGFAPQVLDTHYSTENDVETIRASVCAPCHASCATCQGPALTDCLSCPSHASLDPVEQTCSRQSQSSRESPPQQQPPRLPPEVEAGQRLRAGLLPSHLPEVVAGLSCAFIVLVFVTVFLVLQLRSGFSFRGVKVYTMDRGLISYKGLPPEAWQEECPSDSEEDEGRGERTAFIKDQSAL

| Sequence | furin cleavage Z-score (7.5 min) | furin cleavage Z-score (15 min) | furin cleavage Z-score (30 min) |
| --- | --- | --- | --- |
| CALYFQSGTVAGNASASA [TV3] | -1.09 (inactive) | -1.65 (inactive) | -0.81 (inactive) |
| CAVFSQMETKAGNASASA [HC648] | -1.33 (inactive) | -0.992 (inactive) | -0.89 (inactive) |
| CAGYTGDFDSAGNASASA [HC882] | 0.222 (inactive) | -2.26 (inactive) | -1.5 (inactive) |
| CAICESAGVQAGNASASA [HC1532] | 0.831 (inactive) | -0.227 (inactive) | -1.02 (inactive) |
| CARKRRSTDFAGNASASA [FS-2217] | 9.58 (active) | 11.2 (active) | 9.06 (active) |
| CARKRRSTNEAGNASASA [FS-2039] | 13.4 (active) | 14 (active) | 10.3 (active) |
| CARKRKGSDDAGNASASA [FS-2696] | 1.74 | 0.267 (inactive) | -0.22 (inactive) |
| CARRNRLRKDAGNASASA [FS-87] | 7.91 (active) | 8.84 (active) | 6.68 (active) |
| CARRKRLRQDAGNASASA [FS-2780] | 0.471 (inactive) | 0.0552 (inactive) | 1.44 |
| CARRKRKNKDAGNASASA [FS-1967] | -0.815 (inactive) | 0.207 (inactive) | 1.06 |
| CARKGRCVEPAGNASASA [FS-2686] | 3.13 | 3.86 (active) | 4.66 (active) |
| CARKGRNKEIAGNASASA [FS-2687] | 0.916 (inactive) | 0.216 (inactive) | 0.59 (inactive) |
| CARTGRPVEPAGNASASA [FS-2822] | -0.133 (inactive) | -0.269 (inactive) | -0.327 (inactive) |
| CAQVPSPEFFAGNASASA [HC1218] | -1.13 (inactive) | -0.661 (inactive) | 0.459 (inactive) |
| CAVTVPHPNIAGNASASA [HC838] | 0.905 (inactive) | 1.12 | 1.65 |
| CASLLAPGAKAGNASASA [HC361] | -0.751 (inactive) | -1.11 (inactive) | -0.788 (inactive) |
| CADKRRSVRIAGNASASA [FS-1669] | 0.236 (inactive) | -0.291 (inactive) | 0.74 (inactive) |
| CARTQRSTEIAGNASASA [FS-2614] | 1.54 | 2.65 | 3.99 (active) |
| CAMKRRSVTMAGNASASA [FS-2126] | 1.48 | 0.933 (inactive) | 2.48 |
| CAVERRSVNKAGNASASA [FS-1814] | -1.15 (inactive) | -0.638 (inactive) | -0.108 (inactive) |
| CANKRRSVRFAGNASASA [FS-833] | 5.74 (active) | 7.19 (active) | 8.22 (active) |

| Sequence | furin cleavage Z-score (7.5 min) | furin cleavage Z-score (15 min) | furin cleavage Z-score (30 min) |
| --- | --- | --- | --- |
| CARKRRSVNPAGNASASA [FS-2702] | 11.8 (active) | 12.1 (active) | 9.6 (active) |
| CARAERKTEIAGNASASA [FS-2881] | -0.287 (inactive) | 1.15 | -0.302 (inactive) |
| CARKPRCGNPAGNASASA [FU7] | 0.143 (inactive) | 2 | 0.939 (inactive) |
| CAEVPCHIPSAGNASASA [HC2364] | 0.695 (inactive) | 0.0124 (inactive) | 0.569 (inactive) |
| CAAKQNVQLIAGNASASA [HC364] | 1.11 | 2.16 | -0.868 (inactive) |
| CADGGRPPRSAGNASASA [FS-1114] | 2.6 | 2.51 | 3.55 (active) |
| CAVFERVSRSAGNASASA [FS-733] | 5.52 (active) | 7.31 (active) | 6.35 (active) |
| CAATATPPGSAGNASASA [HC834] | -1.04 (inactive) | -0.000581 (inactive) | -0.987 (inactive) |
| CAAKQRPPRSAGNASASA [FS-1301] | 8.85 (active) | 8.91 (active) | 7.56 (active) |
| CAADHRFYRYAGNASASA [FS-1507] | -0.685 (inactive) | -0.762 (inactive) | 0.166 (inactive) |
| CAAKQRERRYAGNASASA [FS-1300] | 9.27 (active) | 10.1 (active) | 7.92 (active) |
| CAQGGRPPRPAGNASASA [FS-1055] | -0.328 (inactive) | -0.378 (inactive) | 0.24 (inactive) |
| CAMEECVQHLAGNASASA [HC23] | 0.873 (inactive) | 1.67 | 1.34 |
| CASGPWITPRAGNASASA [HC460] | -0.377 (inactive) | 1.52 | -0.355 (inactive) |
| CAITNRPPRSAGNASASA [FS-1216] | 2.7 | 5.07 (active) | 2.23 |
| CADGGRVSRSAGNASASA [FS-223] | 3.4 | 4.59 (active) | 5.66 (active) |
| CAITSRIIRSAGNASASA [FS-1217] | 9.87 (active) | 8.44 (active) | 6.88 (active) |
| CATTPCSSSWAGNASASA [HC1897] | -0.808 (inactive) | 1.71 | -0.0324 (inactive) |
| CAEATTPCSGAGNASASA [HC1963] | -1.21 (inactive) | -0.00595 (inactive) | 0.567 (inactive) |
| CAREMEECSQAGNASASA [HC1793] | 0.916 (inactive) | -0.677 (inactive) | 1.51 |
| CAWETARHTPAGNASASA [HC1569] | 0.673 (inactive) | 0.503 (inactive) | -0.633 (inactive) |
